Whole data set: some 24,000 sequences, median “enrichment r” near 0.99, cut for the highest 2% near 3.7. These entries were drawn from the full list.
T1: UNK ZnF1-3 (human, UniProt Q9C0B0 31-174)
T1 sequence: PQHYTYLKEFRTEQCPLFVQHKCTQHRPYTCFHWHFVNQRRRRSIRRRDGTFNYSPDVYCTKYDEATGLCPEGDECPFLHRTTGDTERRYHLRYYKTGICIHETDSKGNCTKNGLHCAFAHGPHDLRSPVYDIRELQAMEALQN

B1: 3369786_3369906_1343_3pUTR_ENSMUSG00000025899_ENSMUST00000053407|mouse|control|control (ssRNA)
RNA: GGGAGUUCUACAGUCCGACGAUCAGUCCUUGUUGAUGCCAAGGUAUUUUCCAUUUCCACAUCCGAUAUCUGCCACUAUGGAACCACUUGGCAAAGCUUUCAGGAACUCUACUAUGCGUGGCCAUGGGCUAUGUCUUGUGCUGCCAACAGAGGAUUGAGCAUCA
B2: chr7:141450121:141450122:+_ENSG00000106028_ENST00000265304|hu_mus|hu_hu_hu_mus_True|68_88 (ssRNA)
RNA: GGGAGUUCUACAGUCCGACGAUCUCAUCCGUUCUAUGCCUUUUCUUUCGUCUGGUCACUCAGAAAUAUAAUAUUAUCAGCUAUGAUUGUUGUUGCUUGCCGCCUCACAUUGUUUUUAUCCAUGUACUCGCCAUAGUCCACUUUCAACAGAGGAUUGAGCAUCA
B3: 139369022_139369142_3059_CDS_ENSG00000148396_ENST00000313050|human|control|control (ssRNA)
RNA: GGGAGUUCUACAGUCCGACGAUCGUCAGAAUGGGACGGGUUGUACACGUUUACAGGAUUUUCCAAAGUCCUGCUUAAGGUAAAGUCUAGGGCUCCGUAAGUGUCUUCCUGAUGACUGGAAUGGUUUGCCUUAUUACCAUCAGGCAACAGAGGAUUGAGCAUCA
B4: chr1:109605286:109605287:-_ENSG00000197780_ENST00000461096|hu_mus|hu_hu_hu_mus_True|8_108 (ssRNA)
RNA: GGGAGUUCUACAGUCCGACGAUCAAGAACAAUAACAACAUUCAGUAACCUCUUUAAAUGCAAUUAUCCUUAUUAUAAGCUAAGCAGAAUAAUAAUUUAAUACCGUAAGUGAACUACACACAAAGCCGUGUAUUCAGAAAUGGUCAACAGAGGAUUGAGCAUCA
B5: 25140584_25140782_2291_CDS_ENSMUSG00000026965_ENSMUST00000028341|mouse|control|control (ssRNA)
RNA: GGGAGUUCUACAGUCCGACGAUCUGCCCAGAAGAGCAGUAGCUCCUCUUCCUUCUGGUCAGCCUGGGAGGCCAUGCCUGAGUCACUCUCAUCAUCACUGUCAAUCAGCACCAUGUUGUCCCUAUCCUGAGGCCGCUCUUCCUCCAACAGAGGAUUGAGCAUCA
B6: chr15:23003119:23003120:+_ENSG00000068793_ENST00000560848|hu_mus|FALSE|FALSE (ssRNA)
RNA: GGGAGUUCUACAGUCCGACGAUCUUAUAAAGUUAAGCUUUCAGAUCAAAAGUAGGUUCAGACAUAAUGGAAAAUAGCCCCUAAAAAUUUCAAUAUAGUUUACAUAAAGACAAACAUGCCAUCAGUUACUGGGAUGCUGUGAGCCAACAGAGGAUUGAGCAUCA
B7: chr11:60965468:60965469:-_ENSMUSG00000042506_ENSMUST00000041683|mus_mus|motif|central (ssRNA)
RNA: GGGAGUUCUACAGUCCGACGAUCCUAACCACAGUACAAUCAUUGGAUUUUUUUUCCCUCACGAUUUUUUAUUUCAAAGCGGUAAUAAAUGAAACAAACCACUUGUCAAAAAGAACAAUGAUUUUACACAAGGAAAAGCAUACACAACAGAGGAUUGAGCAUCA
B8: chr17:87833181:87833182:-_ENSMUSG00000036438_ENSMUST00000040440|perfect_dup|motif|central (ssRNA)
RNA: GGGAGUUCUACAGUCCGACGAUCCGGGCUUAGAUAUAGCCAGAGUAAGCCACAUGCAACAUGUUACUUCAUCAAUUUUCGGAAAUAAGGUUUAAGGACAAUGACAGUAAGAUAAGGGAAGAAAACAUGGAGGAAUGAAGUCCUCAACAGAGGAUUGAGCAUCA
B9: chr18:52893488:52893489:-_ENSG00000196628_ENST00000354452|hu_hu|hu_hu_hu_mus_True|8_18 (ssRNA)
RNA: GGGAGUUCUACAGUCCGACGAUCUAUUUAGACCAUUUCCGCGGAGUUAUGGCAUUUACUCAGUGCUGAUAGGUGGAAAAACUACUUCAACAGGGAUUUUUUUUUUCCUUAAUACAUGCCAAGAAUUGUGUGGCUGUAAAACAGCAACAGAGGAUUGAGCAUCA
B10: 137534387_137536831_709_CDS_ENSG00000094880_ENST00000394886|human|control|control (ssRNA)
RNA: GGGAGUUCUACAGUCCGACGAUCCUCCUCUAUCAACUGCAACUCUGUGUAUAUAUGAGCCAGAAAAAACUCUUUCAUCCAGGUGUCUGGCAAAGACAGGAACUUCAGCAUCUCUUUGUCUGUGAUCAGGUUACAGAGUUCUAACAACAGAGGAUUGAGCAUCA
B11: chr16:94651144:94651145:+_ENSMUSG00000040785_ENSMUST00000117648|mus_hu|mus_mus_mus_hu_True|68_108 (ssRNA)
RNA: GGGAGUUCUACAGUCCGACGAUCAUUCUCUUGGAUCAAGUGGCGAAUAACAUAGUCCACUGCUUCAUGGACAAAAUUUCUGCUAGAAAAACAGGUUGUAUAGUCUUCUGUGCUCAAAACUUUCCAAGAAAGCAAUUCUUUGAGCAACAGAGGAUUGAGCAUCA
B12: chr14:89307221:89307222:+_ENSG00000165533_ENST00000346301|hu_mus|hu_hu_hu_mus_False|58_98 (ssRNA)
RNA: GGGAGUUCUACAGUCCGACGAUCUCCUGUUUGGUUAGUUCCAGGGAGCUUCAAAGAUGUGCCAGGGCGUGGGACCUGAGCUAUAGCAUUUUCAUCCAGGAUCAUUUCAGCAAUUCCUUCCUGGUCCACAUCAAUUUCAUCUAUCAACAGAGGAUUGAGCAUCA
B13: chr3:179287964:179287965:+_ENSG00000136518_ENST00000429709|hu_hu|hu_hu_hu_mus_True|88_108 (ssRNA)
RNA: GGGAGUUCUACAGUCCGACGAUCCUUUAGAGGUGAAAUGGCCUCCAUAUUCUCCCUGGGCACGCGGAGGGCAUUGGUGUCUAUGUAGUAGGUGGGCCCGCCCUGCUUGCCUUUGUCACCAUCAAUCUCCAUCAUUGUACUUCCCAACAGAGGAUUGAGCAUCA
B14: chrX:71549400:71549401:+_ENSMUSG00000019087_ENSMUST00000019231|mus_hu|mus_mus_mus_hu_False|8_98 (ssRNA)
RNA: GGGAGUUCUACAGUCCGACGAUCGCAGUAGGAAGAGCAAACCUUUCCAGUCCAGUGCGCUGCAGGGUGGGAAAGCAACAACACGGACACCGUCCCACCCUCAACCCCCCCACUGGCACAGGGUCACAUCUGGGUCAUCAAAGACAACAGAGGAUUGAGCAUCA

molecular target: T1, UNK ZnF1-3; assay: nsRBNS (natural sequence RNA bind-n-seq); RBNS binding buffer (assumed for nsRBNS): 25 mM Tris pH 7.5, 150 mM KCl, 3 mM MgCl2, 0.01% Triton X-100, 500 ug/ml BSA, 20 U/ml SUPERase-In, 4 C; UNK is unkempt and MSI1 is Musashi-1; names of the RNAs are library labels; protein concentration not given here; high values mean tight binding

| Binder | binding signal [enrichment R] |
| --- | --- |
| B1 | 0.678 |
| B2 | 0.541 |
| B3 | 0.675 |
| B4 | 0.741 |
| B5 | 1.06 |
| B6 | 2.11 |
| B7 | 0.852 |
| B8 | 2.55 |
| B9 | 1.05 |
| B10 | 1.71 |
| B11 | 0.52 |
| B12 | 0.829 |
| B13 | 0.786 |
| B14 | 0.928 |

From paper PMC12136788
